Screening results from PubChem.
Sampled rows, rich in hits. Any-hit rate of the full collection: about 1.3%.
TrxR1 substrate: rat thioredoxin reductase 1 substrate activity; O89049; purified TrxR1 substrate turnover, NADPH consumption readout; Potency, µM (top dose mostly 114 µM), inactives show at the top dose activity change, negative = substrate turnover; hit rate 0.01% among 390,000; further: nearly all actives have a fitted effect of over 50% in size
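Rat TrxR1, dispensed at 90 nM, was prereduced with 400 uM NADPH (final) for 5 min at ~22 deg C, then incubated with compound 15 min before 400 uM selenite. A first-read NADPH fluorescence drop versus no-compound background flagged substrates.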
Anesthetic bind: candidate novel general anesthetic via apoferritin binding. P02791. apoferritin/1-aminoanthracene competitive binding, fluorescence. Potency, µM (doses to about 77.5 µM), for the others: at the highest dose activity change, negative = displacement, actives largely listed as inhibitors. hit rate 0.074% among 350,000; further: nearly all actives have a fitted effect of over 20% in size
Target sequence (P02791 2-175 limits assumed): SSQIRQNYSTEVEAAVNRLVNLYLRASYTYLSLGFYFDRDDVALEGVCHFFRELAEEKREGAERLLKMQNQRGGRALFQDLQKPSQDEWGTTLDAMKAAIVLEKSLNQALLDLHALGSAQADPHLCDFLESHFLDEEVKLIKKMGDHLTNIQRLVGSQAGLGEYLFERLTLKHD
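Steps: apoferritin (10 uM) was premixed with half-saturated 1-AMA in PBS, compounds were pin-transferred, plates stood 10 min at room temperature, fluorescence was read at 380/535 nm, and curves were fitted with a Hill equation.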
GALK inhibitor: inhibitors of human galactokinase. hit rate 0.007% among 270,000. P51570. Purified GALK, Kinase-Glo residual ATP luminescence. Potency, µM (highest dose often 57.5 µM), for inactives: top-dose activity change, negative = inhibition, hits mostly inhibitors
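Quantitative HTS: GALK 5 nM, ATP 35 uM, galactose 100 uM, 1 h room temperature, then luciferase-based ATP detection.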
IDH1 R132H inh: human IDH1 R132H inhibition. O75874. IDH1-R132H enzyme, NADPH consumption, diaphorase/resazurin fluorescence. Potency, µM (doses to about 76.6 µM), inactives show at the highest dose activity change, negative = inhibition, most hits filed as inhibitors. hit rate 0.093% among 390,000. AID 602179; further: nearly all actives have a fitted effect of over 65% in size
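IDH1-R132H (0.5 ug/mL dispensed) in pH 7.5 Tris buffer was preincubated 30 min with compound, then given a substrate mix of 0.016 mM NADPH and 2 mM alpha-KG for 80 min at room temperature; remaining NADPH was read by diaphorase/resazurin fluorescence.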
rTrxR1 inhibitor: rat TrxR1 inhibition; O89049; recombinant rTrxR1, NADPH fluorescence consumption, selenite substrate; Potency, µM (titrated, usually from 114 µM), inactives show top-dose activity change, negative = inhibition, hits mostly inhibitors; hit rate 1% among 390,000; AID 588453; further: nearly all actives have a fitted effect of over 65% in size
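Rat TrxR1 (90 nM in the dispensed reagent) was pre-reduced with 400 uM NADPH for 5 min at room temperature, then incubated with compound for 15 min. After 400 uM selenite was added, NADPH fluorescence (Ex 340/Em 450 nm) was followed for 8 min.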
PKM2 act: activators of human pyruvate kinase M2; hit rate 0.34% among 260,000; AID 1631; P14618; Potency, µM (doses to about 57.5 µM), for inactives: at the highest dose activation, usual class: activators; purified PKM2, Kinase-Glo ATP luminescence, activation; response scale: 0% is enzyme alone, no compound; further: nearly all actives have a fitted effect of over 55% in size
Target sequence (P14618 whole entry, looked up): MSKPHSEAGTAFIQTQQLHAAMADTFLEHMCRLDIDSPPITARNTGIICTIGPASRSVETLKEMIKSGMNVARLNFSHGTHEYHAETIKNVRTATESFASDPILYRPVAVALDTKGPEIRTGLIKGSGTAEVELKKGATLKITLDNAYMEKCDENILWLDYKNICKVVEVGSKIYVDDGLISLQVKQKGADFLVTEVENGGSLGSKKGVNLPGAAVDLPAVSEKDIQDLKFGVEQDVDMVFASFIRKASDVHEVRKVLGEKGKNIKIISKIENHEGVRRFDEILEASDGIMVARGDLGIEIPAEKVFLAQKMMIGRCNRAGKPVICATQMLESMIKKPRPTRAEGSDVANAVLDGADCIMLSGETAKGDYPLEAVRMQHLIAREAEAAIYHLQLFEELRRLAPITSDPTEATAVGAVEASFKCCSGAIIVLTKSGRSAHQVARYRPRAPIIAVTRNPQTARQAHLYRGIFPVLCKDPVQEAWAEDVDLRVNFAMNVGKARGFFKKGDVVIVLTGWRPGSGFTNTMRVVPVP
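Kinase-Glo luminescence reports ATP generated from ADP (0.1 mM) and PEP (0.5 mM) by purified hPK-M2 after 1 h at room temperature, pH 7.2 imidazole buffer; intermediate enzyme activity allows detecting inhibitors and activators.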
An asterisk follows results filed as active; ? = inconclusive; / = not tested or not shown; [ ] = dose if it differs, or a comment. The call rests on the fitted dose curve; in most records, active means well fitted curve in the direction sought with a large enough effect; inconclusive means small, poorly fitted or top-dose-only effect, or another doubt; inactive means no such curve, though single readings can be large; an effect the other way counts as inactive or inconclusive. On the % scale 0 is the no-effect control and ±100 the full control effect; potency means the concentration at half of the fitted maximal effect.

SMILES	TrxR1 substrate	Anesthetic bind	GALK inhibitor	IDH1 R132H inh	rTrxR1 inhibitor	PKM2 act
Cc1cccc(N2CCN(S(=O)(=O)c3ccc4c(c3)NC(=O)C(C)S4)CC2)c1C (configuration not stated)	6.6%[57.1 µM]	-13.0%	-1.1%	-1.6%	27.8%[57.1 µM]	/
CCCOc1ccc(N2C(=O)CC(N(O)c3ccccc3)C2=O)cc1 (configuration not stated)	-3.1%	-12.6%	5.3%	-4.2%	7.94µM*	4.5%
COc1cc(N2C(=O)C=CC2=O)c(OC)cc1Cl	-1.6%	1.6%	-1.4%	-2.5%	3.16µM*	8.91µM*
COc1cccc(Cn2c(=O)cc(C)c3c(C)nn(C)c32)c1	5.6%[57.1 µM]	-13.7%	/	9.9%	16.9%[57.1 µM]	/
CCN(CC(=O)Nc1cc(Cl)ccc1C)C(=O)CCOc1ccccc1C	3.9%	-4.5%	-4.0%	-5.3%	39.8µM*	2.1%
CCc1nc2ccc(C(=O)Nc3ccc(NC(C)=O)cc3)cc2nc1CC	-17.7%	-0.8%	0.5%	10.3%	-12.2%	0.1%
CCOC(=O)c1c(C)oc2c1c(C(c1cccnc1)N1CCOCC1)c(O)c1ccccc12 (configuration not stated)	-12.7%	-20.0%	1.5%	?	11.2µM*	16.5%
CCOCCCn1c(SCC(=O)OCC)nc2c(sc3ccccc32)c1=O	3.3%[57.1 µM]	-9.7%	/	6.3%	9.3%[57.1 µM]	/
O=C(CN1CCN(Cc2ccccc2)CC1)NCc1ccc(Cl)cc1	7.4%[57.1 µM]	-6.5%	-2.7%	-1.9%	12.0%[57.1 µM]	-4.6%
COCCCNC(=O)c1sc2nc(C)c(C(=O)Nc3ccc(C)cc3C)c(-c3ccccc3Cl)c2c1N	11.4%	57.0%	/	-13.1%	51.1%	/
Cc1ccc(C(=O)CCNc2ccc(F)c(Cl)c2)o1	-3.5%	-15.6%	12.3%	4.8%	56.2µM*	0.9%
COc1cccc(OCC(=O)Nc2nnc3n2CCS3)c1	-1.6%[57.1 µM]	-3.2%	/	-3.5%	18.8%[57.1 µM]	/
Cn1cnnc1Sc1ccc(/C=C/C(=O)c2ccc(O)cc2)cc1[N+](=O)[O-]	-15.3%	-11.1%	-1.0%	0.0%	22.4µM*	?
O=C(CCC(=O)CCN1CCCCC1)CCN1CCCCC1	8.2%[57.1 µM]	-3.6%	4.6%	-0.2%	1.78µM*	0.7%
O=c1n(Cc2ccc(F)cc2)c2ccccc2c2nc(-c3ccccc3)nn12	5.5%	-2.6%	/	0.0%	22.4%	/
CC(/C=N/NC(=O)Cc1cccs1)=C\c1ccco1	-8.6%	?	/	2.4%	?	19.5%
C=CCc1ccccc1OCc1nc2ccccc2n1CC	-4.3%	1.6%	/	4.7%	6.0%	/
Cc1ncc2c(c1OC(=O)c1ccccc1)COC(C)(C)OC2	3.2%	-14.8%	4.3%	9.8%	5.1%	1.2%
O=C(Cc1ccc(Br)cc1)Nc1cccc(S(=O)(=O)N2CCOCC2)c1	-1.3%	/	/	1.1%	1.9%	/
O=C(c1cc(COc2ccc(F)cc2F)on1)N1CCN(C(=O)c2ccco2)CC1	1.5%	-12.6%	0.1%	-1.5%	50.1µM*	/
N#CCCSc1ccccc1NC(=O)c1ccc(S(=O)(=O)N2CCCC2)cc1	/	-15.8%	-1.1%	/	/	20µM*
CCOC(=O)c1nc(Nc2ccc(C(=O)OCC(C)C)cc2)c2ccccc2n1	25.2%	?	/	/	8.1%	/
Cc1ccc(-n2ncc(C(=O)NCc3cccs3)c2C2CCN(C(=O)OC(C)(C)C)CC2)cc1C	-11.5%	?	/	9.5%	18.1%	/
Cc1ccc(NC(=O)c2ccc(Cl)c(N3C(=O)C=CC3=O)c2)cc1	13.1%[57.1 µM]	?	-1.4%	-0.6%	?	20µM*
Cc1cccc(C)c1NC(=O)c1nc(S(=O)(=O)Cc2ccccc2)ncc1Cl	1.6%	-5.1%	5.0%	-0.9%	15.8µM*	/
SMILES	TrxR1 substrate	Anesthetic bind	GALK inhibitor	IDH1 R132H inh	rTrxR1 inhibitor	PKM2 act
CCc1cccc(C)c1NC(=O)c1cc(S(=O)(=O)N2CCN(c3ccccc3)CC2)ccc1F	0.5%[57.1 µM]	-4.9%	/	14.5%	12.5%[57.1 µM]	/
N=C1/C(=C\c2coc3ccc(O)cc3c2=O)C(=O)N=C2SC=CN12	-0.6%	-11.7%	/	18.0%	?	28.2µM*
Cc1cc(NC(=O)COC(=O)c2ccccc2OCCOc2ccccc2)ccc1Br	6.3%	/	/	/	18.6%	/
O=C(CCl)Nc1nc(-c2ccco2)c(-c2ccco2)s1	-2.3%	-4.0%	-7.6%	?	12.6µM*	26.5%
CCC(C)NC(=O)Nc1ccc(Br)cc1 (configuration not stated)	2.0%	-6.8%	-0.1%	1.3%	33.0%	-15.2%
O=C(Cn1nc(-c2ccccc2)ccc1=O)NCc1ccc(F)cc1Cl	-2.9%[57.1 µM]	11.2µM*	/	0.2%	7.3%[57.1 µM]	/
CCCN(CC(=O)Nc1ccccc1C)C(=O)c1ccc(-c2ccc([N+](=O)[O-])cc2)o1	-3.4%	/	/	-18.8%	3.55µM*	/
O=C(NC1CC1)c1cc(-c2ccco2)nc2ccccc12	353.1%	-3.7%	-0.4%	5.1%	-4.2%	?
Cc1nn(-c2ccc(Cl)cc2)c2[nH]c(=O)c(CNCc3ccc4c(c3)OCO4)cc12	-1.9%	?	1.3%	-1.4%	22.4µM*	5.0%
COc1cc2c(-c3ccccc3O)nc3c(c(C)nn3-c3ccccc3)c2cc1OC	4.5%	1.2%	1.2%	29.6%	8.3%	-1.8%
O=c1c2ccccc2oc2ccc(-c3ccoc3)cc12	13.9%	/	/	/	?	/
O=C(CCNc1ccc(Cc2ccncc2)cc1)c1cccc([N+](=O)[O-])c1	4.5%[57.1 µM]	?	0.8%	-1.2%	?	3.0%
COc1ccc(C(=O)/C=C/Sc2nc3ccccc3o2)cc1	-6.4%	-9.6%	-2.5%	-1.4%	1µM*	3.3%
CCCCN(CCCC)c1ccc(/C=C/c2ccnc3ccccc23)cc1	-2.0%	/	/	/	31.9%	/
CCCCCC(O)(CCN1CCCCC1)c1ccc(OCC)cc1 (configuration not stated)	9.5%[57.1 µM]	-12.3%	-1.1%	-2.8%	8.91µM*	-15.5%
Cc1c(CCO)sc[n+]1CC(=O)c1ccccc1	4.5%	/	/	/	-1.7%	/
